Experimental data published in the supplement of paper PMC6522484.
± gives the standard deviation of the averaged measurements.

Legend:
DLD1 [1] = test: cell viability (CellTiter-Glo) relative to plate median (fraction of plate median); higher = more viable cells; conditions: 5 µM; treatment time 24 h; reporter: 7TFP
Method in brief: (§1)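 Values are well luminescence normalised to the plate median, from either a firefly luciferase or a CellTiterGlo readout on parallel plates. The cells, colorectal cancer lines stably transduced with lentiviral 7TFP or TCF4/Wnt firefly luciferase reporters, were treated with library compounds at a final 5 µM for 24 h. The mean of two independent replicates is listed.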

HCT116 = test: as above; conditions: 5 µM; treatment time 24 h; reporter: TCF4/Wnt
Method in brief: as §1

SW480 [2] = test: as above; conditions: 5 µM; treatment time 24 h; reporter: 7TFP
Method in brief: as §1

DLD1 [3] = test: TCF/Wnt firefly luciferase reporter signal relative to plate median (fraction of plate median); higher = higher Wnt reporter signal; conditions: 5 µM; treatment time 24 h; reporter: 7TFP
Method in brief: as §1

SW480 [4] = test: as above; conditions: 5 µM; treatment time 24 h; reporter: 7TFP
Method in brief: as §1

Structure (SMILES) | cell viability (DLD1 [1]) | cell viability (HCT116) | cell viability (SW480 [2]) | TCF/Wnt firefly luciferase reporter signal (DLD1 [3]) | TCF/Wnt firefly luciferase reporter signal (SW480 [4])
CC1(C)S[C@@H]2[C@H](NC(=O)[C@H](NC(=O)N3CCNC3=O)c3ccccc3)C(=O)N2[C@H]1C(=O)O | 1.07 ± 0.014 | 0.988 ± 0.0042 | 0.956 ± 0.046 | 0.903 ± 0.0099 | 0.919 ± 0.053
C=CC(C1=CC(=O)C(OC)=CC1=O)c1ccc(O)cc1 (stereo not given) | 1.01 | 1.1 ± 0.021 | 1.02 | 0.879 ± 0.0028 | 0.877 ± 0.12
Cc1c(Cl)cccc1Nc1ccccc1C(=O)O | 0.981 ± 0.041 | 1.04 ± 0.014 | 0.914 ± 0.039 | 0.979 ± 0.12 | 0.862 ± 0.022
CN(C)CCc1c[nH]c2ccc(C[C@H]3COC(=O)N3)cc12 | 0.931 ± 0.059 | 1.08 ± 0.078 | 1.04 ± 0.014 | 1.03 ± 0.021 | 0.95 ± 0.069
NC(=O)c1cnccn1 | 0.988 ± 0.045 | 0.9595 ± 0.0035 | 1.02 ± 0.05 | 1.02 ± 0.13 | 0.942 ± 0.083
CC[C@H](C)[C@H](N)C1=N[C@H](C(=O)N[C@@H](CC(C)C)C(=O)N[C@H](CCC(=O)O)C(=O)N[C@H](C(=O)N[C@H]2CCCCNC(=O)[C@H](CC(N)=O)NC(=O)[C@@H](CC(=O)O)NC(=O)[C@H](Cc3cnc[nH]3)NC(=O)[C@@H](Cc3ccccc3)NC(=O)[C@H]([C@@H](C)CC)NC(=O)[C@@H](CCCN)NC2=O)[C@@H](C)CC)CS1 | 1.05 ± 0.05 | 1.03 ± 0.021 | 0.992 ± 0.04 | 1.03 ± 0.042 | 1.03 ± 0.021
COc1cc(O)c(C(C)=O)c(OC)c1 | 1.12 ± 0.11 | 1.03 ± 0.059 | 1.055 ± 0.0071 | 0.978 ± 0.19 | 0.983 ± 0.11
O=C1CC(c2ccc(O)c(O)c2)Oc2cc(O)cc(O)c21 (stereo not given) | 1.04 ± 0.14 | 1.08 ± 0.057 | 0.973 ± 0.095 | 0.912 ± 0.011 | 0.862 ± 0.0014
O=S(=O)(O)c1cc(N=C=S)ccc1/C=C/c1ccc(N=C=S)cc1S(=O)(=O)O | 0.952 ± 0.046 | 0.9585 ± 0.0064 | 1.01 ± 0.03 | 0.981 ± 0.11 | 1.05 ± 0.064
COc1ccc(C(Cl)=C(c2ccc(OC)cc2)c2ccc(OC)cc2)cc1 | 1.01 ± 0.044 | 1.12 ± 0.05 | 0.978 ± 0.032 | 0.915 ± 0.19 | 0.877 ± 0.17
Clc1ccc2c(c1)C(N1CCNCC1)=Nc1ccccc1O2 | 1.045 ± 0.0071 | 1.085 ± 0.0071 | 0.995 ± 0.021 | 0.789 ± 0.058 | 0.905 ± 0.042
COc1ccccc1OCC(O)CN1CCN(CC(=O)Nc2c(C)cccc2C)CC1 (stereo not given) | 0.977 ± 0.018 | 0.927 ± 0.018 | 0.944 ± 0.013 | 1.04 ± 0.028 | 0.881 ± 0.0092
CCC(=O)OCC(=O)[C@@]1(OC(=O)CC)[C@@H](C)C[C@H]2[C@@H]3CCC4=CC(=O)C=C[C@]4(C)[C@@]3(F)[C@@H](O)C[C@@]21C | 1.015 ± 0.0071 | 1.03 ± 0.073 | 0.963 ± 0.018 | 0.876 ± 0.12 | 0.941 ± 0.014
Cc1cc(O)cc(=O)o1 | 1.05 ± 0.064 | 1.07 ± 0.05 | 1.04 ± 0.028 | 0.988 ± 0.1 | 1.03 ± 0.21
c1ccc2c(c1)CCCC2C1=NCCN1 (stereo not given) | 1.02 ± 0.014 | 1.125 ± 0.0071 | 1.07 ± 0.05 | 1.08 ± 0.19 | 0.985 ± 0.0014
O=C(NCO)c1cccnc1 | 0.952 ± 0.027 | 0.921 ± 0.022 | 1.04 ± 0.028 | 1.02 ± 0.13 | 0.959 ± 0.013
O=C1NC(Cc2ccc(O)cc2)C(=O)NC1Cc1ccc(O)cc1 (stereo not given) [Cyclo(tyrosyltyrosyl)] | 0.902 ± 0.091 | 0.942 ± 0.11 | 0.953 ± 0.011 | 1.04 ± 0.057 | 0.98 ± 0.023
O=C(O)[C@H](O)[C@@](O)(Cc1ccc(O)cc1)C(=O)O | 0.954 ± 0.08 | 0.962 ± 0.082 | 0.955 ± 0.021 | 1.005 ± 0.0071 | 0.923 ± 0.11
CCCN(CCC)S(=O)(=O)c1ccc(C(=O)O)cc1 | 1.03 ± 0.054 | 1.1 ± 0.078 | 1.1 ± 0.078 | 1.12 ± 0.21 | 1.115 ± 0.0071
O=C(O)/C=C(\CC(=O)O)C(=O)O | 1.05 ± 0.014 | 0.98 ± 0.018 | 1 ± 0.011 | 1.11 ± 0.035 | 0.978 ± 0.059
N[C@@H](Cc1c[nH]c2ccccc12)C(=O)O | 1.07 ± 0.078 | 1.07 ± 0.014 | 1.03 ± 0.014 | 1.21 ± 0.028 | 1.1 ± 0.05
CCCCOC(=O)c1ccc(N)cc1 | 1.02 ± 0.054 | 0.942 ± 0.023 | 0.961 ± 0.021 | 0.936 ± 0.027 | 1.03 ± 0.083
COc1ccc(OC)c(C(O)CNC(=O)CN)c1 (stereo not given) | 0.944 ± 0.067 | 0.912 ± 0.064 | 1.03 ± 0.035 | 1.06 ± 0.2 | 1.16 ± 0.092
COc1c2ccoc2cc2oc(=O)ccc12 | 1.02 ± 0.046 | 0.946 ± 0.018 | 0.978 ± 0.015 | 0.984 ± 0.093 | 1.01 ± 0.028
O=C1c2ccccc2C(=O)c2c1ccc(O)c2O | 1.01 ± 0.074 | 1.05 ± 0.13 | 0.983 ± 0.053 | 1.09 ± 0.11 | 1.1 ± 0.13
CN(C)[C@@H]1C(O)=C(C(N)=O)C(=O)[C@@]2(O)C(O)=C3C(=O)c4c(O)cccc4[C@@](C)(O)[C@H]3[C@H](O)[C@@H]12 | 1.02 ± 0.17 | 1.07 ± 0.071 | 1.01 ± 0.021 | 0.901 ± 0.18 | 1 ± 0.071
C[C@@H]1O[C@@H](O[C@H]2[C@H](O[C@H]3CC[C@@]4(C)[C@@H](CC[C@]5(C)[C@@H]4CC=C4[C@@H]6CC(C)(C)CC[C@]6(C(=O)O)CC[C@]45C)[C@]3(C)CO)OC[C@H](O)[C@@H]2O)[C@H](O)[C@H](O)[C@H]1O | 1.04 ± 0.062 | 1.05 ± 0.1 | 1.03 ± 0.098 | 1.04 ± 0.014 | 1.06 ± 0.064
CCCCCCNC(=O)n1cc(F)c(=O)[nH]c1=O | 1.06 ± 0.042 | 0.925 ± 0.13 | 1.04 ± 0.014 | 0.971 ± 0.13 | 1.08 ± 0.078
CC1=CC(=O)C(C(C)C)=CC1=O | 1.04 ± 0.057 | 1.03 ± 0.054 | 1.05 ± 0.014 | 1.09 ± 0.11 | 1.1 ± 0.064
CN(C)CCN(Cc1ccccc1)c1ccccn1 | 0.9435 ± 0.0078 | 0.925 ± 0.13 | 1 ± 0.022 | 1 ± 0.25 | 1.03 ± 0.05
